Hits are enriched below; roughly 18% of the tested compounds scored in any of these assays.
TDP1 cell noCPT: qHTS for Inhibitors of human tyrosyl-DNA phosphodiesterase 1 (TDP1): qHTS in cells in absence of CPT. DT40 Tdp1-/- hTDP1 cells, no CPT, ATP luminescence, 48 h. Potency, µM (series often up to 46.2 µM), inactives show at the highest dose activity change, negative = growth inhibition, most hits filed as inhibitors. 420,000 compounds, 15% hits; note: potency is the fitted concentration of half-maximal effect; nearly all actives have a fitted effect of over 55% in size
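Readout: luminescence from CellTiter-Glo after 30 min in the dark at RT. Cells: DT40 Tdp1-/- with stable hTDP1, 400/well. Exposure: compounds alone, ≥48 hr, 37 °C.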
RORgamma inh: inhibitors of mouse ROR gamma transcriptional activity. P51450. 310,000 compounds, 5.4% hits. Drosophila S2 Gal4-RORgamma UAS-luciferase reporter, 20 h. AID 2551. Potency, µM (series often up to 53.6 µM), for inactives: at the highest dose activity change, negative = inhibition, hits mostly inhibitors; note: potency is the fitted concentration of half-maximal effect; nearly all actives have a fitted effect of over 60% in size
Target sequence (P51450 whole entry, looked up, the tested form may be a part): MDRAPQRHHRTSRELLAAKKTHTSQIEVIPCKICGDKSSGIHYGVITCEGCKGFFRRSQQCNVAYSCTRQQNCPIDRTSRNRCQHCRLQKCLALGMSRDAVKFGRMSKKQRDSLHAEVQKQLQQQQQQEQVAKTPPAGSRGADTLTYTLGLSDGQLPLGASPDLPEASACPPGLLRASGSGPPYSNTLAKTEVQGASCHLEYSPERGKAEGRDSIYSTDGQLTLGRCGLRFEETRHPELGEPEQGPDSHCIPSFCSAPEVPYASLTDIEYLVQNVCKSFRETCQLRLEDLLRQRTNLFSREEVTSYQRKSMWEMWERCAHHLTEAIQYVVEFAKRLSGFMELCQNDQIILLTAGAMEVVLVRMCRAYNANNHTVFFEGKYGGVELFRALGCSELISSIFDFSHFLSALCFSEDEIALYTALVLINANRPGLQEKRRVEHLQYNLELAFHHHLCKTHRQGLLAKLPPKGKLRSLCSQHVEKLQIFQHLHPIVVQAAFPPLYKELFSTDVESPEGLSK
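Compounds are pin-transferred onto Drosophila Schneider cells expressing a copper-inducible Gal4–ROR gamma transactivation domain fusion. After 1 hr, copper sulfate is added to 700 uM final; luciferase is read 20 hr later.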
DT40 TDP1 CPT: growth inhibition of DT40 Tdp1-/-;hTDP1 cells with camptothecin (screen for TDP1 inhibitors); chicken DT40 Tdp1-/-;hTDP1 cells + 20 nM CPT, ATP luminescence, 48 h; Potency, µM (series often up to 46.2 µM), without a hit: at the highest dose activity change, negative = growth inhibition, usual class: inhibitors; 420,000 compounds, 12% hits; note: potency is the fitted concentration of half-maximal effect; nearly all actives have a fitted effect of over 55% in size
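Chicken DT40 Tdp1-/- cells complemented with human TDP1, 400 cells/well, exposed to compounds plus 20 nM camptothecin for at least 48 h at 37 C; viability read as ATP content by CellTiter-Glo luminescence.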
Gal4-VP16 FLuc: inhibits Gal4-VP16 luciferase reporter, ROR gamma counter-screen | Drosophila S2 Gal4-VP16 UAS-luciferase, luminescence, 20 h | Potency, µM (series often up to 53.6 µM), inactives show at the top dose activity, negative = inhibition, most hits filed as inhibitors | 310,000 compounds, 3.5% hits;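 note: Gal4-VP16 expression switched on by copper sulfate through the metallothionein promoter; potency is the fitted concentration of half-maximal effect; nearly all actives have a fitted effect of over 50% in size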
IL-1B inflam inh: blocks inflammasome-driven IL-1 beta release; activity change, % at 57.5 µM; AID 743279; THP-1 LPS/ATP IL-1B secretion, AlphaLISA, 16 h; stronger effect = lower value; 360,000 compounds, 4.7% hits; in the data active = activity change below about -50%; inconclusive = mostly about -30% to -49%
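THP-1 cells pretreated 1 hr with compounds (up to 57.5 uM final), then stimulated with LPS (250 ng/mL final) plus ATP (1.25 mM final); secreted IL-1B measured by AlphaLISA after 16 hr, decreased signal indicating inhibition.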
LDHA block: blocks human lactate dehydrogenase A. purified LDHA, NADH/diaphorase-resazurin fluorescence; stronger effect = lower value. P00338. activity change, % (values are at about 110 or 230 µM). 480,000 compounds, 0.15% hits; in the data active = activity change below about -30%; inconclusive = mostly about -25% to -30%;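 note: plate controls were DMSO wells for no effect and wells without enzyme for full effect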
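Resorufin fluorescence (ex540/em590), read at 0 and 20 min after diaphorase/resazurin addition, reports the NADH left after a 5 min room-temperature reaction of 2 nM human LDH5 with 0.06 mM NADH and 0.2 mM pyruvate.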
Numbers without * were called inactive; ? = inconclusive; nt = not tested or not shown; ! = not active in a repeat; [ ] = another dose, or the depositor's remark. Unless noted, calls come from the whole dose curve; as a rule, active = well fitted curve in the direction sought with a large enough effect; inconclusive = small, poorly fitted or top-dose-only effect, or another doubt; inactive = no such curve, though single readings can be large; an effect the other way counts as inactive or inconclusive. Unless noted, % is set by controls: 0 for no effect and ±100 for the full control effect.

SMILES	TDP1 cell noCPT	RORgamma inh	DT40 TDP1 CPT	Gal4-VP16 FLuc	IL-1B inflam inh	LDHA block
COc1ccc(C(c2c(C)[nH][nH]c2=O)c2c(C)[nH][nH]c2=O)cc1Br	?	-45%	-6%	-12%	-29	-6
Cc1cc(=O)[nH]c(N/N=C/C2=C(N3CCOCC3)C(=C\c3ccc(Cl)cc3)/CC2)n1	16µM*	?	21µM*	?	14	3
CCc1nc(NCc2ccncc2)c(C#N)c2c1CCCC2	nt	nt	nt	nt	nt	3
Cc1c(C(=O)CN2CCCCC2)c2ccccc2n1C	nt	nt	nt	nt	nt	8
O=C(CSC1=NCCS1)NC(c1ccccc1)c1ccccc1	16µM*	2%	?	?	-72*	-7
CCOC(=O)c1nc2ccccc2nc1NCc1ccc2c(c1)OCO2	nt	nt	nt	nt	nt	1
CC(NS(=O)(=O)c1cccc2nsnc12)c1ccccc1 (stereo not drawn)	nt	nt	nt	nt	nt	2
O=C(NC(=S)NCCc1ccccc1)c1ccco1	?	6.3µM*	?	?	7	1
c1cncc(-c2nc(N3CCCCCC3)c3ccccc3n2)c1	?	11µM*	?	?	-21	0
COc1ncccc1C(=O)NC1CCCc2c1cnn2-c1ccc(C)c(C)c1 (stereo not drawn)	16µM*	56%	16µM*	-14%	-2	0
CN(Cc1ccc(F)cc1)C(=O)Cn1nc(C(N)=O)c2ccccc2c1=O	nt	nt	nt	nt	nt	1
CC1(C)C[C@H](O)[C@]2(CO)[C@H](O)C[C@]3(C)C(=CCC4[C@@]5(C)CC[C@H](O)C(C)(C)C5CC[C@]43C)[C@@H]2C1 (stereo partly drawn)	23µM*	nt	?	nt	15	-6
NC1=NC(c2cccc(Oc3ccccc3)c2)n2c(nc3ccccc32)N1 (stereo not drawn)	nt	nt	nt	nt	nt	-3
COc1ccc(NC(=O)c2cc(OC)c(OC)c(OC)c2)cc1S(=O)(=O)N1CCCCC1	?	24%	?	0%	-8	-6
Cc1nc2cc(NC(=O)Nc3ccc(Br)cc3)ccc2o1	23µM*	?	?	-1%	0	-2
O=C(COc1ccc(S(=O)(=O)NC2CCCCC2)cc1)NCc1ccccc1	nt	nt	nt	nt	nt	6
CCCN(CC(=O)Nc1ccc(F)c(F)c1F)CC(=O)Nc1c(Cl)cccc1Cl	4.1µM*	?	10µM*	-19%	-1	-2
Cc1cccc(NC(=O)c2csc3c2CCCC3)c1C	nt	nt	nt	nt	nt	9
Cc1ccc(S(=O)(=O)N2CCN(c3nc(-c4ncco4)nc4ccccc34)CC2)cc1	11µM*	nt	11µM*	nt	nt	2
CC1Cc2ccccc2N1C(=O)c1ccc2nccnc2c1 (stereo not drawn)	-2%	15%	-12%	3%	7	-1
Cc1n[nH]c(=O)nc1N1CCc2ccccc2C1	18µM*	1%	-3%	-16%	3	-2
S=C(NCCCc1ccccc1)NC1CCCCC1	?	4.5µM*	?	7.1µM*	-89*	1
CC(C)NC(=O)NC(=O)CN1CCCc2ccccc21	nt	nt	nt	nt	nt	6
CCc1nc2c(OCc3ccc(C(F)(F)F)cc3)cccn2c1N(C)C(=O)C1CC1	23µM*	nt	23µM*	nt	-25	-2
COc1cc(OC)c(C(=O)Nc2ccc3ccccc3c2)cc1OC	?	34%	?	-4%	2	-2
SMILES	TDP1 cell noCPT	RORgamma inh	DT40 TDP1 CPT	Gal4-VP16 FLuc	IL-1B inflam inh	LDHA block
COc1ccc(NC(=O)CSc2c3c(nc4ccccc24)CCC3)cc1Cl	-73%	nt	0.58µM*	nt	nt	0
O=C(Cc1ccccc1)NCc1cccnc1	-19%	32%	5%	15%[10 µM]	5	-2
O=C1C2CCCCN2C(=O)N1CCCCN1CCN(c2ccc([N+](=O)[O-])cc2)CC1 (stereo not drawn)	15µM*	2%	?	-2%	-5	0
COc1ccc(NS(=O)(=O)c2ccc(-c3coc(C)n3)cc2)cc1OC	2.1µM*	?	4.1µM*	1.4µM*	?	-2
Clc1cccc(CN2CCCCCC2)c1	-13%	-5%	-6%	2%	3	-3
CC1(C)CC2CC(C)(CN2C(=O)c2cccs2)C1 (stereo not drawn)	8.2µM*	0%	?	3%	27	-8

Screens deposited in PubChem by National Center for Advancing Translational Sciences (NCATS).
